Bioassay records deposited in PubChem by Sanford-Burnham Center for Chemical Genomics.
Artemis inh – Artemis endonuclease inhibitors, primary screen, biochemical, fluorescence intensity, FAM/BHQ-1 hairpin substrate | Protein artemis (Homo sapiens), Q96SD1 | recombinant Artemis, quenched FAM hairpin cleavage fluorescence | inhibition, % at 10 µM | 30,000 compounds, 0.78% hits;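 active = at 10 µM dose, at least 30% inhibition, measured as corrected fluorescence normalized to stimulator and neutral control wells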
Target sequence (Q96SD1 whole entry, looked up): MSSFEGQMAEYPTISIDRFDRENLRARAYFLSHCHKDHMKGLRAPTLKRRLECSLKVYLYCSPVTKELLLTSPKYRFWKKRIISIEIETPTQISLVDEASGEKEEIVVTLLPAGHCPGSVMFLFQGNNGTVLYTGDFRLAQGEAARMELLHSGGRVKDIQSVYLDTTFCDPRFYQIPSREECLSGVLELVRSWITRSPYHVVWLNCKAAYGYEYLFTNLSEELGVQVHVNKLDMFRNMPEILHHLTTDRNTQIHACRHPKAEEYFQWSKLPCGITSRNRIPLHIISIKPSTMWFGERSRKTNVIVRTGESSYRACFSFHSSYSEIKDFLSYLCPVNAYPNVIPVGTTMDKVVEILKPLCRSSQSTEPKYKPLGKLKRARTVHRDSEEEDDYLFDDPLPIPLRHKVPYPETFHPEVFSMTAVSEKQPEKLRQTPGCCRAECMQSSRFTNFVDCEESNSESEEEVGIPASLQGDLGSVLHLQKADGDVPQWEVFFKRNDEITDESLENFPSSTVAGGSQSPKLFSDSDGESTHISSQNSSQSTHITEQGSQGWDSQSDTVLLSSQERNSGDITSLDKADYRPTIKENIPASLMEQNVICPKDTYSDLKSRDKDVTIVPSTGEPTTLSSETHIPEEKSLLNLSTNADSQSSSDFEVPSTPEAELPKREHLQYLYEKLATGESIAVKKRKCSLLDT
Hits are given with their value. Shown is part of a subset that was picked to be rich in hits.

Screening CC(C)NCCOCCOc1ccccc1F returned Artemis inh inactive.
`COc1ccc(OC)c(NC(=O)c2ccccc2NS(=O)(=O)c2cccc3cccnc23)c1` gave Artemis inh inactive.
Screening CCOc1ccc(NC(=O)CC2C(=O)N(C)C(=S)N2Cc2ccc3c(c2)OCO3)cc1 (stereo not drawn) returned Artemis inh inactive.
For Cc1[nH]c2ccccc2c1C(c1ccccn1)c1c(C)[nH]c2ccccc12 the results were Artemis inh inactive.
For O=C(NNC(=O)c1cc(-c2ccc(Cl)cc2Cl)nc2ccccc12)Nc1ccccc1 the results were Artemis inh inactive.
Screening CNc1nn(-c2cccc(Cl)c2)nc1N returned Artemis inh inactive.
`CC(=O)N(Cc1ccc(F)cc1)C1=C(NCc2ccccc2)C(=O)c2ccccc2C1=O` gave Artemis inh 39.
For CCCCCCCCC/C(=N\O)c1ccccn1 the results were Artemis inh 35.
For Cc1cccc(C)c1NC(=O)COc1cccc(/C=N/NC(=O)C(=O)NCc2ccccc2)c1 the results were Artemis inh inactive.
Screening COc1ccc(C=O)cc1CSc1nnc(COc2cccc3cccnc23)o1 returned Artemis inh inactive.
Screening COc1ccc2cc(CN(CC3COCCO3)S(=O)(=O)c3ccc(Cl)cc3)c(=O)[nH]c2c1 (stereo not drawn) returned Artemis inh inactive.
Screening CC1=C(C(=O)Nc2ccccc2Cl)C(c2ccc(N(C)C)cc2)NC(=O)N1 (stereo not drawn) returned Artemis inh inactive.
Screening CC(=O)N(/N=C1\Sc2ccccc2C1=O)c1cccc(C)c1 returned Artemis inh 36.
Cc1c(NC(=O)C(C)NCC2CCCO2)c(=O)n(-c2ccccc2)n1C (stereo not drawn) was read as Artemis inh inactive.
For CCc1ccc(OCC(=O)NC(=S)Nc2ccc(S(=O)(=O)NC3CCCCC3)cc2)cc1 the results were Artemis inh inactive.
For COc1ccccc1C(=O)Nc1ccc(N2CCN(Cc3ccccc3)CC2)cc1 the results were Artemis inh inactive.
Screening COc1cccc(-c2csc(NC(C)=O)n2)c1 returned Artemis inh inactive.
Screening COC(CN1C(=O)C(O)=C(C(C)=O)C1c1ccccn1)OC (stereo not drawn) returned Artemis inh inactive.
Screening Cc1cc(NC(=O)COC(=O)CCCOc2ccc(Cl)cc2C)no1 returned Artemis inh inactive.
For COc1ccc(CC(=O)NC2=NCCS2)cc1 the results were Artemis inh inactive.
Clc1ccc(Cn2cc(/C=N/n3cnnc3)c3ccccc32)cc1 was read as Artemis inh inactive.
CS/C(=N\S(=O)(=O)c1cccs1)NC(=O)CSc1nc2ccccc2s1 was read as Artemis inh inactive.
For Cn1cccc1C(=O)C(=O)Nc1cccc(Cl)c1Cl the results were Artemis inh inactive.
NC(=O)c1ncc(C(F)(F)F)cc1Oc1ccc(C(F)(F)F)cc1 was read as Artemis inh inactive.
`CC1CCCCC12NC(=O)N(CC(=O)Nc1sc3c(c1C(N)=O)CCC3)C2=O` (stereo not drawn) gave Artemis inh inactive.
COC(=O)c1nn(-c2ccccc2)c(Sc2ccc(Br)cc2)c1/C=N/O was read as Artemis inh inactive.
For COc1cccc(-c2cc(C(F)(F)F)n3nc(N)nc3n2)c1 the results were Artemis inh inactive.
Screening CCN(CC)c1ccc(-c2nn3c(-c4n[nH]c5c4CCC5)nnc3s2)cc1 returned Artemis inh 58.
Clc1ccc(-c2cn3cccnc3n2)cc1 was read as Artemis inh inactive.
`CCCCOc1cccc(C(=O)Nc2ccc(N3CCN(CC)CC3)cc2)c1` gave Artemis inh inactive.
For CCN(CC)S(=O)(=O)c1cc(Br)c(C)cc1OC the results were Artemis inh inactive.
Screening O=C(Nc1cccc(C(F)(F)F)c1)/C(=C/c1ccco1)NC(=O)c1cccs1 returned Artemis inh inactive.
For CNC(=O)CC(=O)Nc1ccccc1C(=O)O the results were Artemis inh inactive.
`Clc1ccc(-n2cccc2/C=N/n2cnnc2)cc1` gave Artemis inh inactive.
For CN(CCOc1ccccc1)S(=O)(=O)c1ccc2oc3ccccc3c2c1 the results were Artemis inh inactive.
Screening COc1ccc(-c2nnc(SCC(=O)Nc3sc4c(c3C#N)CCC4)n2CC2CCCO2)cc1 (stereo not drawn) returned Artemis inh 42.
Screening COc1ccc(-c2c(C#N)c(SCC(=O)Nc3ccccc3)nc3c2CCCC3)cc1 returned Artemis inh inactive.
Screening O=C(O)C(=O)/C(=C\c1ccccc1)c1ccc2ccccc2n1 returned Artemis inh inactive.
COc1cccc(/C=N\n2c(C)nnc2C)c1OC was read as Artemis inh inactive.
For Cc1ccccc1Nc1cc2ccccc2c(=O)[nH]1 the results were Artemis inh 31.
Screening COc1cc(-c2[nH]nc3c2C(c2ccoc2)C(C#N)=C(N)O3)cc(OC)c1OC (stereo not drawn) returned Artemis inh inactive.
`O=c1c2ccccc2nc(N/N=C/c2c(O)ccc3ccccc23)n1O` gave Artemis inh 61.
For COc1ccc(OC)c(NC(=O)CSC2=NCCS2)c1 the results were Artemis inh inactive.
Screening N#CC1=C(N)Oc2n[nH]c(-c3cccs3)c2C1c1ccoc1 (stereo not drawn) returned Artemis inh 39.
O=C(COc1ccccc1)NNc1c2ccccc2nc2ccccc12 was read as Artemis inh inactive.
For O=C(NC1CCCCC1)C1CC=CCC1C(=O)OCC(Cl)=C(Cl)Cl (stereo not drawn) the results were Artemis inh inactive.
`O=C(c1nc2nc(-c3cccs3)cc(C(F)(F)F)n2n1)N1CCN(Cc2ccccc2)CC1` gave Artemis inh inactive.
Screening COc1ccc(NC(=O)CSc2nc3c(cc2C#N)CN(C)CC3)cc1 returned Artemis inh 37.
For CC(Oc1ccc(-c2nccc(-c3ccccn3)n2)cc1)C(=O)NN (stereo not drawn) the results were Artemis inh inactive.
Screening CCCC(=O)Nc1ccc(N2CCOCC2)cc1 returned Artemis inh inactive.
For Fc1ccc(C2=Nn3c(nnc3-c3n[nH]c4c3CCC4)SC2)cc1 the results were Artemis inh inactive.
Cc1cc(OCC(=O)c2ccc(F)cc2)ccc1N1C(=O)CCC1=O was read as Artemis inh inactive.
CCOc1ccc(C2NC(=O)NC(C)=C2C(=O)OC)cc1C (stereo not drawn) was read as Artemis inh inactive.
COc1cccc(/C=N/n2c(C)nc3ccccc3c2=O)c1O was read as Artemis inh inactive.
O=c1c2c(-c3ccco3)csc2nc(SCc2cn3cccnc3n2)n1-c1ccccc1 was read as Artemis inh 31.
`COc1ccc(-n2c(SCC(=O)Nc3sc4c(c3C#N)CCCC4)nnc2-c2ccccc2OC)cc1` gave Artemis inh inactive.
For N#Cc1ccsc1NC(=O)CSc1ncnc2ccccc12 the results were Artemis inh inactive.
For Cn1c(NCc2ccccc2)cc(=O)n(C)c1=O the results were Artemis inh inactive.
For COc1cccc(/C=N/Nc2nc(Nc3ccccc3)nc(-n3nc(C)cc3C)n2)c1O the results were Artemis inh 96.
For O=S(=O)(c1ccccc1)n1ccc2cccnc21 the results were Artemis inh inactive.
